Potency and outcome data for eight molecules are collected here from PubChem BioAssay (Tox21).

The nature of assay [1]: qHTS assay to identify small molecule agonists of the sonic hedgehog signaling (Shh) pathway (AID 1259368; calls by dose curve;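 note: NIH/3T3-derived 3T3Gli1-Luc cells carrying a stable Gli1-driven firefly luciferase reporter; series mostly up to about 92 µM; nearly all actives have a fitted effect of over 15% in size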). In short, it runs like this:
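3T3Gli1-Luc (NIH/3T3 clone, stable Gli1-Luc); 4 hr pre-incubation, then cpd in DMSO 24 hr, 37 C/5% CO2; luciferase reagent 30 min RT; luminescence.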
In general terms: Quantitative high-throughput screening tests each substance at several concentrations.

Assay [2] can be described thus: qHTS assay to identify small molecule antagonists of the sonic hedgehog signaling (Shh) pathway (AID 1259369; calls by dose curve; note: nearly all actives have a fitted effect of over 45% in size). In short, it runs like this:
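3T3Gli1-Luc, conditioned-medium-stimulated, 24hr cpd, 37C/5% CO2; Gli1-driven firefly Luc luminescence after 30min RT with luciferase reagent. Cells plated 4hr before cpd.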

Assay [3] concerns the target Estrogen receptor beta (Homo sapiens) (UniProt Q92731). Description: qHTS assay to identify small molecule agonists of the estrogen receptor beta (ER-beta) signaling pathway (AID 1259377; active = well fitted activation curve with a large enough effect in the signal ratio in the repeat runs, not every such curve was filed as active; the % refers to the signal ratio). In short, it runs like this:
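HEK293T ER-beta-UAS-bla; 2% charcoal-stripped FBS; cells pre-incubated 6 hr, compound 16 hr, 37C/5% CO2; LiveBLAzer B/G FRET substrate 2 h RT; fluorescence intensity read.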

Assay [4] shares this target. Description: qHTS assay to identify small molecule antagonists of the estrogen receptor beta (ER-beta) signaling pathway (AID 1259378; active = well fitted inhibition curve with a large enough effect in the signal ratio in the repeat runs, not every such curve was filed as active; the % refers to the signal ratio). The procedure, abridged: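 ER-beta-UAS-bla HEK293T (GripTite) cells in 2% charcoal-stripped FBS medium were preincubated 6 hr at 37C, dosed with compound, then stimulated with 1 nM E2 (final) for 16 hr; beta-lactamase reporter read by B/G FRET fluorescence after 2 hr substrate loading.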

The nature of assay [5]: qHTS assay to identify small molecule agonists of the androgen receptor (AR) signaling pathway in the presence of an antagonist - cell viability counter screen (AID 1259379). Note: nearly all actives have a fitted effect of over 25% in size. Note: potency is the fitted concentration of half-maximal effect. In short, it runs like this:
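Cells: MDA-kb2 (MMTV-luc, AR and GR elements), 3,000/well, 5 hr settle. Added: nilutamide 3.0uM final, then compounds (15 conc.). Incubation: 16 hr, 37C, no CO2. Read-out: CellTiter-Fluor, 1 hr, fluorescence.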

Assay [6] is described as follows: qHTS assay to identify small molecule agonists of the estrogen receptor beta (ER-beta) signaling pathway - cell viability counter screen (AID 1259380). Note: nearly all actives have a fitted effect of over 30% in size. In short, it runs like this: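 HEK293T ER-beta-UAS-bla; 2% CS-FBS; 6 hr pre-plate, 16 hr cpd at 37C/5% CO2; LiveBLAzer read first, then CellTiter-Glo 30 min RT, luminescence.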
A short description of assay [7]: qHTS assay to identify small molecule antagonists of the estrogen receptor beta (ER-beta) signaling pathway - cell viability counter screen (AID 1259382). Note: series mostly up to about 92 µM; nearly all actives have a fitted effect of over 55% in size. The procedure, abridged:
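Cells: ER-beta-UAS-bla HEK293T, 2,000/well, 2% CS-FBS, 6 hr settle. Cpd + E2 (1nM final), 16 hr, 37C/5% CO2. Bla FRET substrate 2 hr RT, then CellTiter-Glo 30 min RT, luminescence.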

The nature of assay [8]: qHTS assay to identify small molecule agonists of the estrogen receptor alpha (ER-alpha) signaling pathway in the presence of an antagonist - cell viability counter screen (AID 1259386).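 Note: cells exposed to compounds for 22 h at 37 °C before the viability read; nearly all actives have a fitted effect of over 30% in size.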 Note: potency is the fitted concentration of half-maximal effect. In short, it runs like this:
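VM7Luc4E2, stripped-serum pre-culture 5 d; 24hr plating; +ICI-182,780 10.0nM final; cpds 15 conc, 22hr, 37C/5% CO2; CellTiter-Fluor added at 21hr, fluorescence 1hr later.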

Assay [9] deals with Progesterone receptor (Homo sapiens) (UniProt P06401). Description: qHTS assay to identify small molecule agonists of the progesterone receptor (PR) signaling pathway (AID 1346784; calls by dose curve; note: nearly all actives have a fitted effect of over 30% in size). The procedure, abridged:
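Beta-lactamase reporter read-out: after 16 hr compound treatment at 37C and a further 2 hr at room temperature with LiveBLAzer B/G FRET substrate, fluorescence was measured in PR-UAS-bla HEK 293T cells grown in 2% charcoal-stripped serum.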

Assay [10] shares this target. Description: qHTS assay to identify small molecule antagonists of the progesterone receptor (PR) signaling pathway (AID 1346795; active = well fitted inhibition curve with a large enough effect in the signal ratio in the repeat runs, not every such curve was filed as active; the % refers to the signal ratio). The procedure, abridged:
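Read-out is fluorescence from the LiveBLAzer B/G FRET substrate, cleaved by a UAS-controlled beta-lactamase in PR-UAS-bla HEK293T cells after 16 hr exposure to compound plus 1 nM promegestone (final), followed by 2 hr at room temperature.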

Assay [11] can be described thus: qHTS assay to identify small molecule antagonists of the progesterone receptor (PR) signaling pathway - cell viability counter screen (AID 1346798). Note: series mostly up to about 92 µM; nearly all actives have a fitted effect of over 50% in size. In short, it runs like this: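 HEK293T PR-UAS-bla, 2% charcoal-stripped FBS; 4 hr pre-plate; cpd + R5020, 16 h 37C; LiveBLAzer read first; then CellTiter-Glo 30 min RT, luminescence.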
Assay [12] in a line: qHTS assay to identify small molecule agonists of the progesterone receptor (PR) signaling pathway - cell viability counter screen (AID 1346799; calls by dose curve; note: nearly all actives have a fitted effect of over 45% in size). The procedure, abridged: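 Luminescence from CellTiter-Glo, added after the beta-lactamase FRET read in the same wells, gave cytotoxicity in PR-UAS-bla HEK293T cells treated with compounds for 16 hr at 37C.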
A short description of assay [13]: qHTS assay to identify small molecule antagonists of the TGF-beta/Smad signaling pathway - cell viability counter screen (AID 1346824). Note: nearly all actives have a fitted effect of over 50% in size. In short, it runs like this: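 SBE-bla HEK 293T cells were plated overnight at 37 C, then given compounds in DMSO plus TGF-beta1 (added as 0.25 ng/mL solution) for 5 hr. After the bla read, CellTiter-Glo was added to the same wells and luminescence read after 30 min at room temperature.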

A short description of assay [14]: qHTS assay to identify small molecule agonists of the TGF-beta/Smad signaling pathway - cell viability counter screen (AID 1346829). Note: top concentration of the series differs between compounds; nearly all actives have a fitted effect of over 45% in size. The procedure, abridged: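 In parallel with the Smad reporter read, viability of HEK 293T cells stably carrying SBE-bla is quantified by ATP luminescence following 5 hr compound treatment.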
A short description of assay [15]: qHTS assay to identify small molecule agonists of the TGF-beta/Smad signaling pathway (AID 1346859; active = well fitted activation curve with a large enough effect in the signal ratio in the repeat runs, not every such curve was filed as active; the % refers to the signal ratio; note: series mostly up to about 77 µM). The procedure, abridged:
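SBE-bla HEK 293T, 4,000 cells/well, plated o/n; cpd in DMSO, 5 hr, 37 C/5% CO2; B/G FRET substrate 2 hr RT; ex 405, em 460/530 nm.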

Assay [16] deals with Thyrotropin-releasing hormone receptor (Homo sapiens) (UniProt P34981). Description: qHTS assay to identify small molecule antagonists of the thyrotropin-releasing hormone receptor (TRHR) signaling pathway (AID 1346877; active = well fitted inhibition curve with a large enough effect in the repeat runs, not every such curve was filed as active; note: series mostly up to about 51 µM). The procedure, abridged: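 Intracellular calcium fluorescence, read kinetically every second over 3 min, reports TRH-evoked signalling in HEK293 cells carrying TRHR. Test compounds were added 5 min ahead of a 1 nM TRH challenge.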
Thyrotropin-releasing hormone receptor (Homo sapiens), sequence (P34981 whole entry, looked up): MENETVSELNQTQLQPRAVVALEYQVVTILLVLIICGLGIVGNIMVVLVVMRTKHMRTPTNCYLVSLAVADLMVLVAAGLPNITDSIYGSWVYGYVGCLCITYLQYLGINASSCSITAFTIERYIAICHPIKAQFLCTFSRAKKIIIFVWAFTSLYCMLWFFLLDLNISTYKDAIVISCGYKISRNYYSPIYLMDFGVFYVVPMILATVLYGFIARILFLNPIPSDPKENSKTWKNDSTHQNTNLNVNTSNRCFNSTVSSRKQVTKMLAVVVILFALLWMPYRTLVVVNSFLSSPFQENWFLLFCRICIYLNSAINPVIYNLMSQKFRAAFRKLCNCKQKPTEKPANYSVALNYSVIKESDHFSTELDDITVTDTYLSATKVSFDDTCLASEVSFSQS

The target of assay [17] is Androgen receptor (Homo sapiens) (UniProt P10275). Description: qHTS assay to identify small molecule agonists of the androgen receptor (AR) signaling pathway in the presence of an antagonist (AID 1259381; calls by dose curve; note: nearly all actives have a fitted effect of over 15% in size). In short, it runs like this: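 MDA-kb2 cells, 3,000/well, rested 5hr at 37C/0% CO2 → nilutamide 3.0uM final or buffer → compounds, 15 conc. → 16hr at 37C → ONE-Glo, 30min RT → luminescence.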
Androgen receptor (Homo sapiens), sequence (P10275 whole entry, looked up): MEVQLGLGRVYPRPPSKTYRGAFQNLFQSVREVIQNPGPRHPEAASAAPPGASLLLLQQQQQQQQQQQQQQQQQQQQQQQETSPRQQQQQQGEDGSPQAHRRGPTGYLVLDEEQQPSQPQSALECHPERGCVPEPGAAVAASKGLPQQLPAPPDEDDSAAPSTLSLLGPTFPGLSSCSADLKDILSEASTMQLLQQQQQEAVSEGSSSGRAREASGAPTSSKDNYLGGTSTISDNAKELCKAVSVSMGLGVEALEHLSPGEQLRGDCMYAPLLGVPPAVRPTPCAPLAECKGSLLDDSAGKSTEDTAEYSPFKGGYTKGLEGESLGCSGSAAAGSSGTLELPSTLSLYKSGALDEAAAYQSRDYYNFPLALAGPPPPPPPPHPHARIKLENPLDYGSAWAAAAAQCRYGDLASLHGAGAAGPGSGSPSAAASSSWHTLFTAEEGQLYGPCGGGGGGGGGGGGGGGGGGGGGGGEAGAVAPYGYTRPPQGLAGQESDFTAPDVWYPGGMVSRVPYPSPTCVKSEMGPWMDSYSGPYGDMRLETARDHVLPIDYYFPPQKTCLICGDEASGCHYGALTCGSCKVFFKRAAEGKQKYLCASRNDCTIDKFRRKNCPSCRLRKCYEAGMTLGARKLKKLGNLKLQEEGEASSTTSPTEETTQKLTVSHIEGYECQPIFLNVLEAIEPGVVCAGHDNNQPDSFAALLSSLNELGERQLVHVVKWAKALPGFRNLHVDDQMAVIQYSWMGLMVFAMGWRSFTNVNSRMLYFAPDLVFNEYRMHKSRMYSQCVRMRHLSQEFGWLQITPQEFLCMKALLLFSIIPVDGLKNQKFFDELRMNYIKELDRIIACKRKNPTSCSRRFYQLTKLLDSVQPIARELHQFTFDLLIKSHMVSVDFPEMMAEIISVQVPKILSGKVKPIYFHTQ

Assay [18] can be described thus: qHTS assay to identify small molecule agonists or antagonists of the thyroid stimulating hormone receptor (TSHR) signaling pathway - wild type cell line counter screen (AID 1259384; calls by dose curve). In short, it runs like this:
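Wild-type HEK293 cells were plated 18 h at 37 C/5% CO2, pin-dosed with compound plus Ro20-1724 medium, held 30 min at room temperature, then given cAMP-d2 and anti-cAMP-cryptate; fluorescence was read after 1 h. Fifteen concentrations, triplicate.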

Assay [19] addresses Thyrotropin receptor (Homo sapiens) (UniProt P16473). Description: qHTS assay to identify small molecule antagonists of the thyroid stimulating hormone receptor (TSHR) signaling pathway (AID 1259385; calls by dose curve; note: nearly all actives have a fitted effect of over 20% in size). In short, it runs like this:
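TSHR-HEK293 cells were plated and held 18 h at 37C/5% CO2, then given compound plus Ro20-1724 and stimulated with TSH at 1.5 ng/mL final. After 30 min at room temperature, cAMP was detected with cAMP-d2/anti-cAMP-cryptate (1 h) by fluorescence.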

In assay [20] the target is Estrogen receptor (Homo sapiens) (UniProt P03372). Description: qHTS assay to identify small molecule agonists of the estrogen receptor alpha (ER-alpha) signaling pathway in the presence of an antagonist (AID 1259383; calls by dose curve; note: top concentration of the series differs between compounds; nearly all actives have a fitted effect of over 15% in size). The procedure, abridged:
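VM7Luc4E2, endog. ER-alpha + 4×ERE-luc; charcoal-stripped FBS, phenol red-free, 5 d; 24hr plating; +10.0nM ICI-182,780 (final); cpds 15 conc, 22hr, 37C/5% CO2; ONE-Glo luminescence.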

Values without a mark were called inactive. Records with an inconclusive call do not appear. Calls of active or inactive are those of the source. Unless noted, calls come from the whole dose curve; as a rule, active = well fitted curve in the direction sought with a large enough effect in the repeat runs; inconclusive = weak or mixed curves; inactive = no such curve, though single readings can be large; an effect the other way counts as inactive or inconclusive.

Thyrotropin receptor (Homo sapiens), sequence (P16473 whole entry, looked up): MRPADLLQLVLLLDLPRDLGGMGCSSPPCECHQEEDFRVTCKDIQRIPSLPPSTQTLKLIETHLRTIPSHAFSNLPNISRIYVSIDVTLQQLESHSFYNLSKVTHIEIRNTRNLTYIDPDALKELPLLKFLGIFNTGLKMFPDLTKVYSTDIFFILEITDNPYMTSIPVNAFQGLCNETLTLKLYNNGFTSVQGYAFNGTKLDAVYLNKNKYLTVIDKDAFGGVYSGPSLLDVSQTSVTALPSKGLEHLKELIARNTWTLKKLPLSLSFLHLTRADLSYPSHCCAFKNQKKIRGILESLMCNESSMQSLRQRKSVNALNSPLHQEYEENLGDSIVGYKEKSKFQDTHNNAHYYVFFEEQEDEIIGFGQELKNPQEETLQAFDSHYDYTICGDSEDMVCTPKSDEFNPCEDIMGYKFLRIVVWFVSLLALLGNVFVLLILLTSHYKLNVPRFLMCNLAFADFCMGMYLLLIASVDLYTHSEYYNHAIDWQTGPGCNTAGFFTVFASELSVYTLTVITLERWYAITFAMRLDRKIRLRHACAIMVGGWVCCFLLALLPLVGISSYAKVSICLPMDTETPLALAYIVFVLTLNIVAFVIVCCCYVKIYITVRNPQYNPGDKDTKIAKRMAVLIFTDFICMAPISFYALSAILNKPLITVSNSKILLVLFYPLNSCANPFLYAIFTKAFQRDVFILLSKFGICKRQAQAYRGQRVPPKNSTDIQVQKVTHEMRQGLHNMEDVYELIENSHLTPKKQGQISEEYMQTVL
Estrogen receptor beta (Homo sapiens), sequence (Q92731 whole entry, looked up): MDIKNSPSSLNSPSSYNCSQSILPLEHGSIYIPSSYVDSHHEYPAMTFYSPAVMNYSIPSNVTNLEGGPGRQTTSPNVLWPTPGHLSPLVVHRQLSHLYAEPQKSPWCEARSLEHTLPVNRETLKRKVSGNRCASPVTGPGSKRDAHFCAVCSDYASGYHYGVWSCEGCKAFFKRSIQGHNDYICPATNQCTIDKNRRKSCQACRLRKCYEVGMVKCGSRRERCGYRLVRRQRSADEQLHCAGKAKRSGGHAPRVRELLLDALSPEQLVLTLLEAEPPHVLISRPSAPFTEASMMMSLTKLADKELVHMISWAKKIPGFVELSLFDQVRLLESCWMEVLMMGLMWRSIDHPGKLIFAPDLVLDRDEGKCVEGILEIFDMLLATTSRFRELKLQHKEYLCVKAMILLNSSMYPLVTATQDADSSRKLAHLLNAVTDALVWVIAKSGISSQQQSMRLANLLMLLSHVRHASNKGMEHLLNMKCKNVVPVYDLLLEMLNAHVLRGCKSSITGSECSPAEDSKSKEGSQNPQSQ
Progesterone receptor (Homo sapiens), sequence (P06401 whole entry, looked up): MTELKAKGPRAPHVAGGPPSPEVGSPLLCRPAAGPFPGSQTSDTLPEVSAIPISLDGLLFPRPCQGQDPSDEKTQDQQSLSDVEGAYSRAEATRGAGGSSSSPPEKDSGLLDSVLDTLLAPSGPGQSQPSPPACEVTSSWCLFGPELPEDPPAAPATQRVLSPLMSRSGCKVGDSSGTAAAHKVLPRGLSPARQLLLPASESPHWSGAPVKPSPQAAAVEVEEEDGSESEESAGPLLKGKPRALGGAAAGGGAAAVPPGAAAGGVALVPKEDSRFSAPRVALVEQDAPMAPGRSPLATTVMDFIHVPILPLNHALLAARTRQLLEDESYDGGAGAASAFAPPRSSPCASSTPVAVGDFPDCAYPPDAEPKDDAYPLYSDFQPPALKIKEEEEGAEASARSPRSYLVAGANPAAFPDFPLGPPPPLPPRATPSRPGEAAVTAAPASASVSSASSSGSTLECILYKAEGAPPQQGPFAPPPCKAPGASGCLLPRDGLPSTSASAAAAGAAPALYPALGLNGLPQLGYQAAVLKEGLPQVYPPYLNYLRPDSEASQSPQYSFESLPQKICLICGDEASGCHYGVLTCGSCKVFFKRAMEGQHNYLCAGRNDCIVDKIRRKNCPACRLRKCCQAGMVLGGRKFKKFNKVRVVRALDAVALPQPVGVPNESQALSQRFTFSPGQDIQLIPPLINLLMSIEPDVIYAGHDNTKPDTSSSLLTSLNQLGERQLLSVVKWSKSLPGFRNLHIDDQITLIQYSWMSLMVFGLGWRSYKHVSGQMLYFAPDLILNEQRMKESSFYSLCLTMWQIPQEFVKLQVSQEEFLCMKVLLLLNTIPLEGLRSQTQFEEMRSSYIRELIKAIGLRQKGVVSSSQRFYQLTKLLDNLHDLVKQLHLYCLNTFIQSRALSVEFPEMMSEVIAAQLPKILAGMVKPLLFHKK
Estrogen receptor (Homo sapiens), sequence (P03372 whole entry, looked up): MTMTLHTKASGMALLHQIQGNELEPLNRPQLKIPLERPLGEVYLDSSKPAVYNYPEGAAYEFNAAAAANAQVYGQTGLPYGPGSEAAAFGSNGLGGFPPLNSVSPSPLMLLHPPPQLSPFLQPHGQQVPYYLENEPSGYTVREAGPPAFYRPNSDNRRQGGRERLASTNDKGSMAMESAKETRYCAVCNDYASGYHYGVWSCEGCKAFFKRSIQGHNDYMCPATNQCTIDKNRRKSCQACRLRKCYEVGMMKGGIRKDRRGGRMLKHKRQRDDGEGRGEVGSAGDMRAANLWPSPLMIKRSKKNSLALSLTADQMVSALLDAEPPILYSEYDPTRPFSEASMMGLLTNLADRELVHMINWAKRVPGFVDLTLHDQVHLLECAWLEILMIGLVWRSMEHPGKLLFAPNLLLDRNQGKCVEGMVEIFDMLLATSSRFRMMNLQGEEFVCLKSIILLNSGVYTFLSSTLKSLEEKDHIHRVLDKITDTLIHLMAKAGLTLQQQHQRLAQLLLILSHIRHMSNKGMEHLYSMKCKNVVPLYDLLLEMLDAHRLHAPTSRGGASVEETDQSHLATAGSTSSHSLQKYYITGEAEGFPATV

Consider `CC(O)Cn1cnc2c1c(=O)n(C)c(=O)n2C` (stereo not given), for which the Potency result in assay [1], in [2], in assay [3], in assay [4], in assay [5] and in assay [6] was “inactive” in each case. For the same molecule, the Potency entry in [7], in [8], in assay [9], in assay [10], in assay [11] and in assay [12] was “inactive” throughout. For the same molecule, the Potency result in assay [14] and in assay [15] was “inactive” each time. The outcome in assay [13] and in assay [16] was inactive.

As for `C[C@H](CS)C(=O)N1CCC[C@H]1C(=O)O`, the Potency result in [1], in assay [2], in assay [3], in assay [4], in assay [5] and in assay [6] was “inactive” each time. In addition, the Potency entry in assay [17], in assay [7], in assay [18], in assay [19], in assay [8] and in assay [9] was “inactive” in each case. For the same molecule, the Potency entry in [10], in assay [11], in assay [12] and in [15] was “inactive” throughout. For the same molecule, the molecule was called inactive in assay [16].

As to `CC(C)COC(=O)COc1cc(Cl)c(Cl)cc1Cl`, the Potency result in assay [1], in assay [2], in [3], in assay [4], in assay [5] and in assay [6] was “inactive” in each case. Also, the Potency entry in [7], in assay [20], in assay [18], in [19], in assay [8] and in assay [9] was “inactive” throughout. Moreover, the Potency result in assay [10], in [11], in assay [12] and in assay [15] was “inactive” throughout. For the same molecule, the molecule was called inactive in assay [13] and in assay [16].

`Cc1cc([N+](=O)[O-])ccc1N`: the Potency entry in assay [1], in [2], in assay [3], in [4], in [6] and in [7] was “inactive” each time. For the same molecule, the Potency result in assay [20], in [18], in [9], in assay [12], in assay [14] and in assay [15] was “inactive” throughout. The Potency in [5] was 53.8 µM (active); in assay [8], 47.9 µM (active). In assay [13], the molecule was called inactive.

On to `CC1CCCC(=O)C1=O` (stereo not given), for which the Potency entry in [1], in [2], in assay [3], in [4], in assay [5] and in [6] was “inactive” each time. Further, the Potency result in assay [17], in assay [7], in assay [20], in assay [8], in assay [9] and in assay [10] was “inactive” each time. For the same molecule, the Potency entry in assay [11], in [14] and in [15] was “inactive” each time.

On to `Cc1cccc2sc(N)nc12`, for which the Potency entry in assay [1], in [2], in [3], in assay [4], in assay [5] and in [6] was “inactive” each time. The Potency entry in [20], in assay [18], in [8], in [9], in assay [10] and in assay [11] was “inactive” each time. The Potency entry in assay [14] and in assay [15] was “inactive” in each case. In addition, the molecule was classed as inactive in [13] and in assay [16].

Regarding `CC(=O)N[C@@H](Cc1ccc(O)cc1)C(=O)O`, the Potency entry in assay [1], in assay [2], in [3], in assay [4], in [5] and in [6] was “inactive” each time. Further, the Potency result in assay [7], in assay [18], in assay [19], in [8], in assay [9] and in assay [10] was “inactive” in each case. Also, the Potency entry in [11], in assay [14] and in assay [15] was “inactive” in each case.

With `CC(C)(C)NCC(O)COc1cccc2c1C[C@H](O)[C@H](O)C2` (stereo not given in full), the Potency entry in [1], in assay [2], in assay [3], in assay [4], in assay [5] and in assay [6] was “inactive” each time. Moreover, the Potency result in assay [7], in [20], in assay [18], in assay [19], in assay [8] and in assay [9] was “inactive” in each case. Also, the Potency entry in assay [10], in [11], in [12], in [14] and in assay [15] was “inactive” each time. Moreover, the outcome in assay [13] was inactive.
